# Compound activity as filed in PubChem.
# This is a sample that favours compounds with a hit; in the whole collection about 3.5% have one here.
# Pf apPOL inh: Pf-apPOL DNA polymerase inhibition; 210,000 tested, 0.25% active; inhibition, % at 10 µM; Recombinant Pf-apPOL, molecular beacon fluorescence, 1.5 h
# mHTT CaM bind: mHTT-calmodulin interaction abrogation; P42858; AlphaScreen His-mHTT/GST-CaM binding, luminescence; inhibition, % at 15 µM; 190,000 tested, 3.6% active; AID 1671202;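 further: 0% = both proteins with DMSO and 100% = one protein alone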
# The depositor's hits bear a star; . = no result shown. No stated cut-off is given here; in the data, active means inhibition above about 50%; inactive means the rest.
SMILES,Pf apPOL inh,mHTT CaM bind
N#CC1=C(N)OC2=C(C(=O)CC(c3ccccc3)C2)C1c1ccc(Cl)cc1 (centres undefined),-7.5,-2.2
COc1cccc(-c2cc(C3CCN(S(=O)(=O)c4cc(F)ccc4F)CC3)[nH]n2)c1,4.5,12.5
Cc1[nH][nH]c(=O)c1C(c1ccc(OCc2ccc(Br)cc2)cc1)c1c(C)[nH][nH]c1=O,2.3,52.0*
Cc1cccc(NC(NC(=O)N(C)C)C(Cl)(Cl)Cl)c1 (centres undefined),-2.8,5.0
COc1cc(OC)c(OC)cc1CN1CCc2nc(N3CCN(C)CC3)ncc2C1,-3.2,27.4
CN(C)c1cccc(C(=O)N2CCN(S(=O)(=O)C3CC3)CC2)c1,-1.5,-9.8
COc1cc2c(cc1OC)C(C(=O)NCCc1cccc(C)c1)C1c3ccccc3CCN1C2=O (centres undefined),-1.4,89.0*
CC(C)S(=O)(=O)Nc1ccc2c(c1)CN(C(=O)c1ccco1)CC2,-5.1,-4.2
O=C1C(=O)N(Cc2ccccc2)c2ccc(Br)cc21,5.0,48.0
O=C(CSc1ncn[nH]1)n1c2c(c3ccccc31)CCCC2,5.0,57.0*
Cc1nnc2sc(SCC(=O)Nc3cccc(C(F)(F)F)c3)nn2c1=O,0.1,99.0*
CCCCC1CCC(C(=O)Nc2ncccn2)CC1 (centres undefined),-2.5,-3.3
Cc1ccc(C(=O)N2CCC3(CC2)NC(=O)c2cc(F)ccc2N3C)cc1,1.2,15.0
O=C(Cn1c(=O)oc2ccccc21)Nc1nnc(-c2ccco2)o1,-6.1,22.7
COc1ccc(C2CC(=O)Nc3n[nH]c(-c4ccc(Cl)cc4)c32)c(OC)c1 (centres undefined),-2.7,38.8
CC1(C)Oc2ccc(Cl)cc2C2CC(c3ccc(F)cc3)=NN21 (centres undefined),-18.3,50.0
O=C1/C(=C/c2cccs2)CC/C1=C\c1cccs1,-4.0,23.0
O=C(NCCN1CCC(c2cccs2)CC1)C12CC3CC(CC(C3)C1)C2,-9.3,-1.8
COc1cc(Cl)c(C)cc1NC(=O)c1ccc(Br)o1,1.6,-4.7
CN1CCc2cc(C(CNC(=O)Cc3cccc4ccccc34)N3CCOCC3)ccc21 (centres undefined),-37.9,60.9*
COc1ccc(-c2csc(=Nc3ccccc3)n2CCO)cc1,-5.2,45.0
COc1cc2c(cc1OC)C(COc1ccc3c(C)cc(=O)oc3c1)N(C(=O)c1ccc(Cl)cc1)CC2 (centres undefined),-0.2,0.0
COCCN1C(=O)C(O)=C(C(=O)c2ccc(C)o2)C1c1cccc([N+](=O)[O-])c1 (centres undefined),-2.8,6.7
Cc1cccc(CNC(=O)c2nn(C)c3c2CN(C(=O)c2ccc(F)cc2)CC3)c1,-4.7,51.3*
Cc1ccc(C)c(OCc2nnc(NC(=O)Nc3ccc(F)cc3)s2)c1,25.4,3.9
SMILES,Pf apPOL inh,mHTT CaM bind
CC1CCCN(c2nn(CC(=O)Nc3ccccc3Cl)c(=O)c3ccccc23)C1 (centres undefined),-1.8,1.4
NC(=O)CSCCn1ccc2c1CCCC2,.,7.9
COc1ccc(C)cc1Nc1nc(C)nc2sc(C)cc12,-18.2,-7.0
O=C(COc1ccccc1F)Nc1nnc(C2CCCCC2)o1,-9.6,62.6*
CN(c1ccc(Cl)cc1)c1cc2c(c3c1ccn3C)C1CCC2O1 (centres undefined),1.2,99.7*
O=C(Nc1ccc2c(c1)CCC2)c1ccnc(N2CCNC(c3ccccc3)C2)c1 (centres undefined),-4.4,81.6*
Oc1ccc(N=Cc2ccc(Br)cc2)cc1,-8.5,64.0*
COc1ccc(-n2nc3c(c2NC(=O)c2ccc4c(c2)OCO4)CS(=O)C3)cc1 (centres undefined),-0.6,1.0
COc1ccc(CNCc2ccc3c(c2)OCO3)cc1Br,5.0,-1.0
CN(C)Cc1c(O)ccc2c(-c3cc4cc(Cl)ccc4oc3=O)cc(=O)oc12,5.3,19.1
CCCC(=O)Nc1ccccc1NC(=O)c1ccc(Br)o1,-1.6,-2.4
O=C1OC(c2ccccc2Cl)=N/C1=C\c1ccccc1,3.0,51.0*
CCOC(=O)c1ccc(NC(=O)CSc2nc(C)ccc2C#N)cc1,-1.9,5.7
CC(CCC(=O)N=Nc1c(O)[nH]c2ccc(Cl)cc12)C1CCC2C3C(O)CC4CC(O)CCC4(C)C3CCC12C (centres undefined),0.9,43.2
Cc1ccc(N2NC(=O)/C(=C\c3cccc(Br)c3)C2=O)cc1C,-2.3,69.0*
CC1(C)CC(=O)C2=C(C1)Nc1nc(-c3ccccc3)nn1C2c1ccc(F)cc1 (centres undefined),-1.0,78.0*
CC(=O)Nc1cccc(NC(=O)c2ccccc2[N+](=O)[O-])c1,-10.1,0.2
CSc1ccc(/C=c2\sc3nc(-c4ccccc4C)nn3c2=O)cc1,1.2,3.0
Cc1nn2c(Br)c(C)[n-][n+]2c1Br,.,-3.9
CCCN1CCN(C(=O)c2ccc(NC(=O)C3CC3)cc2N2CCCCCC2)CC1,-3.6,48.1
Cc1noc(C)c1C1CCCN1Cc1ccccc1F (centres undefined),-2.7,-32.5
COc1ccc(-c2nn(-c3ccccc3)cc2C2SCC(=O)N2Cc2ccccc2)cc1 (centres undefined),-5.1,87.0*
O=C(c1ccc(Cl)cc1)c1cccc([N+](=O)[O-])c1,-3.3,5.8
COC(=O)c1ccccc1NC(=O)N1CCC2(CC1)Nc1cc(F)ccc1-n1cccc12,2.3,46.0
COc1cccc(OC)c1OCC(O)CN1CCN(c2cc(Cl)ccc2C)CC1 (centres undefined),1.3,64.0*
SMILES,Pf apPOL inh,mHTT CaM bind
O=C(NCc1cnccn1)c1ccc(N2CCNC(c3ccccc3)C2)nc1 (centres undefined),-9.1,28.7
Fc1cccc2c1NC(c1ccc(Cl)cc1)C1CC=CC21 (centres undefined),2.2,59.0*
CCc1nc2c(c(=O)n1CC(=O)Nc1ccc3c(c1)OCO3)CN(Cc1ccccc1)CC2,-3.4,1.6
CCS(=O)(=O)c1ccc(-c2nnc(NC(=O)c3c(F)cccc3Cl)o2)cc1,7.2,12.4
CCCN1C(=O)COc2ccc(-c3noc(-c4ccc(C(F)(F)F)cc4)n3)cc21,-0.1,-3.5
Cc1ccc(-c2cc3n(n2)CCCN(C(=O)Cc2ccccc2F)C3)cc1,-4.1,25.2
CCN1c2cc(C)ccc2-n2cccc2C12CCN(C(=O)NC(C)C(=O)OC)CC2 (centres undefined),-2.0,67.7*
CCCCc1c(C)c(C#N)c2nc3ccccc3n2c1-n1ccnc1,5.7,8.0
Cc1ccccc1N1C(=O)NC(=O)/C(=C\c2cn(CC(=O)Nc3ccccc3)c3ccccc23)C1=O,0.4,64.0*
Cc1ccc(NC(=O)C(=O)NCCCn2ccnc2)cc1F,-8.0,16.7
CC(C)(C)NC(=O)C12CC3CC(C1)CC(C(=O)NC(C)(C)C)(C3)C2,-6.0,-2.4
CC1(C)COC(c2cccc([N+](=O)[O-])c2)=N1,-1.3,0.4
Cc1nn(-c2ccc(C(=O)N3CCCCC3)cn2)c(C)c1C,-1.2,-5.1
Clc1cc2nc(-c3ccco3)c(-c3ccco3)nc2cc1Cl,-5.0,100.0*
c1ccc(Nc2cc(-n3cccn3)ncn2)cc1,4.7,13.0
O=C(O)c1cc(N2C(=O)C=CC2=O)ccc1Cl,54.6*,.
Cc1ccc(S(=O)(=O)C(CN)c2cccs2)cc1 (centres undefined),69.3*,-15.6
CC1(C)C(C=C(Cl)Cl)C1C(=O)Nc1sc2c(c1C#N)CCC2 (centres undefined),-1.2,1.4
CC=CCC(=O)NCC(N)=O,4.4,.
CC(C)n1cc2cc(C(=O)N3CCN(Cc4ccccc4F)CC3)sc2c1,3.3,60.0*
